Screening results as filed in PubChem.
An excerpt weighted towards active compounds, which were near 2% of everything screened.
MBNL1 CUG block: blocks human MBNL1 binding to CUG repeat RNA; hit rate 0.036% among 280,000; AID 2675; TR-FRET MBNL1-His/biotin-(CUG)12 binding, 665/545 ratio; Potency, µM (doses to about 57.5 µM), without a hit: top-dose activity change, negative = inhibition, hits mostly inhibitors; active means well fitted inhibition curve with a large enough effect in the signal ratio, with a control signal flat, not every such curve was filed as active; inconclusive means small, poorly fitted or top-dose-only effect, or effect the other way, or a change in a side signal; inactive means no such curve, though single readings can be large or run the other way; the % refers to the signal ratio; further: on the % scale 0 is the no-effect control and ±100 the full control effect
Target sequence (Q9NR56 whole entry, looked up): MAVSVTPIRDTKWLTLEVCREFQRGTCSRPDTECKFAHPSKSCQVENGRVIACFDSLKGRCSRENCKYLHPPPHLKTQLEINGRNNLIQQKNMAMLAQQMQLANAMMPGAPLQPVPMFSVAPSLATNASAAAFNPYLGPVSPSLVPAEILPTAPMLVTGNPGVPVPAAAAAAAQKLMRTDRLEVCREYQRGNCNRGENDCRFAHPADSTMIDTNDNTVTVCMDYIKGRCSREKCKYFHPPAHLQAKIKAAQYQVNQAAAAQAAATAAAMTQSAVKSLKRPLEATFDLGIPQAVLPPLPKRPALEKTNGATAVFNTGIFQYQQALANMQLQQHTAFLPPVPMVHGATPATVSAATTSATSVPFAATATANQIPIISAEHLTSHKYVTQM
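Ratiometric TR-FRET (665 over 545 nm, excitation 340 nm) tracks disruption of MBNL1-His/biotin-(CUG)12 complex after 60 min at room temperature, with compounds at 92 nM to 58 uM final.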
FUS yeast rescue: FUS proteinopathy suppression in yeast. AID 1347120. S. cerevisiae FUS-expressing, growth rescue, OD600, 24 h. Potency, µM (doses to about 76.6 µM), actives largely listed as activators. hit rate 0.24% among 390,000;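 further: plate controls were DMSO vehicle for no effect and reference control for full effect; nearly all actives have a fitted effect of over 55% in size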
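Restored growth of FUS-toxic S. cerevisiae, read as 600 nm absorbance after 24 h at 30C in galactose medium (starting OD 0.005). Controls CP55940 and DMSO.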
aSyn rescue: alpha-synuclein toxicity inhibition in yeast; AID 652106; Potency, µM (titrated, usually from 46.1 µM), without a hit: at the highest dose growth rescue (activation), usual class: activators; Yeast expressing alpha-synuclein, growth rescue, BacTiter-Glo, 24 h; hit rate 0.14% among 370,000; further: % of control where 0% means no effect; nearly all actives have a fitted effect of over 65% in size
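Screening used galactose-induced yeast with toxic alpha-synuclein levels, exposed to compound for 24 hr at 30 deg C. Cell growth, read with BacTiter-Glo luminescence, gave the measured signal.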
TDP43 rescue: rescues yeast growth from TDP-43 toxicity | TDP-43 expressing yeast growth rescue, BacTiter-Glo, 24 h | Potency, µM (doses to about 46.1 µM), without a hit: at the highest dose growth rescue (activation), actives largely listed as activators | hit rate 1.8% among 410,000; further: % of control where 0% means no effect; nearly all actives have a fitted effect of over 50% in size
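Growth rescue of TDP-43-toxic yeast measured as ATP luminescence (BacTiter-Glo). Cells grown to mid-log in raffinose, induced in galactose at OD600=0.02, exposed to compound 24 hr at 30 deg C.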
Abeta yeast res: restores growth of yeast expressing A-beta42 peptide. AID 1347071. Potency, µM (highest dose often 46.1 µM), most hits filed as activators. yeast expressing A-beta42, growth rescue, OD600, 48 h; response scale: 0% DMSO, 100% iron-clioquinol control. hit rate 0.063% among 410,000; further: nearly all actives have a fitted effect of over 55% in size
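Yeast growth medium received pinned compounds, then yeast cells expressing toxic A-beta were added; plates incubated at 30 C for 48 hr. Growth read as absorbance at 600 nm, normalized to DMSO and equimolar FeCl3 plus clioquinol controls.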
GRP78 ERSR act: inducers of ER stress response in human glioma cells | Potency, µM, for the others: top-dose activation, actives largely listed as activators | hit rate 0.02% among 420,000 | U87-MG GRP78 promoter luciferase reporter, 16 h | AID 602332; further: series mostly up to about 76 µM; % of control where 0% means no effect; nearly all actives have a fitted effect of over 35% in size
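Stably transfected U87-MG glioma cells carrying a GRP78-based luciferase sensor; 16 h compound incubation. Luminescence end-point read 10 min after Bright-Glo addition at room temperature.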
Starred values were filed as active, the others as inactive; i = inactive; ? = inconclusive; . = not tested or not shown. Unless noted, the call rests on the fitted dose curve; in most records, active means well fitted curve in the direction sought with a large enough effect; inconclusive means small, poorly fitted or top-dose-only effect, or another doubt; inactive means no such curve, though single readings can be large; an effect the other way counts as inactive or inconclusive. Potency means the concentration at half of the fitted maximal effect.

SMILES	MBNL1 CUG block	FUS yeast rescue	aSyn rescue	TDP43 rescue	Abeta yeast res	GRP78 ERSR act
CCOC(=O)c1cccc(C2=CC(=O)C[C@H](c3ccc(OC)c(OC)c3)C2)c1	.	?	1%	22µM*	i	-2%
CC(C)(C)c1ccc(S(=O)(=O)NC(=O)C2(C)CCN2C(=O)C2(c3ccccc3)CC2)cc1 (configuration not stated)	.	i	7%	18µM*	i	-3%
C[C@@H]1/C=C/CC(=O)N2[C@H](CC(=O)N[C@@H]1c1ccccc1)C[C@@H](C)[C@H]2c1ccccc1	.	i	.	.	.	.
CCOC(=O)c1cnc(-c2ccccc2)nc1C(F)(F)F	-3%	i	1%	5%	i	2%
COC(=O)[C@]12C[C@H](CC(=O)N3CCCCC3)C(=O)N(CCC3=CCCCC3)C1=C[C@H](C(C)C)O[C@@H]2C1CC1	.	i	.	.	.	.
O=C(OCc1cn(Cc2cccc(F)c2)nn1)N1CCOCC1	.	i	.	.	.	.
O=C(c1ccccc1)c1ccc2cc(O)ccc2c1	?	i	-31%	11µM*	i	4%
Cc1cc(C)c2sc(N3CCN(C(=O)c4ccc(N(C)C)cc4)CC3)nc2c1	.	i	.	?	i	-2%
CCOc1ccc(C2=C(C(=O)CC)Sc3nncn3N2C(=O)CC)cc1	.	i	.	20µM*	i	-5%
O=[N+]([O-])c1nn(-c2ccc3c(c2)OCCO3)n(O)c1=Nc1ccc(Cl)cc1	?	i	-18%	14%	i	-11%
CCc1ccc(/C=C/C(=O)NC2=NCCS2)cc1	.	i	.	.	.	.
O=C1CCC[C@H]2C[C@H](NCc3ccc(F)cc3)CC[C@]23CCCN13	.	i	.	.	.	.
COc1cccc(Cn2c(C(C)n3c(-c4cnccn4)nc4ccccc43)nc3ccccc32)c1 (configuration not stated)	.	?	?	14µM*	i	.
CCn1nc(C)c2c(-c3ccccc3)cc(=O)n(C(C)C(=O)NCc3ccccc3OC)c21 (configuration not stated)	.	?	.	10µM*	i	-2%
O=S1(=O)C=C(Sc2nc3ccccc3s2)c2ccccc21	12%	i	13%	2.2µM*	i	-14%
Fc1ccc(-c2csc(Nc3ccccn3)n2)cc1	-2%	i	-18%	11µM*	i	-1%
COc1ccc([C@H]2CC(=O)C=C(c3cccc(Br)c3)C2)cc1	.	i	?	22µM*	i	1%
CC1(C(=O)Nc2ccccc2F)CCN1C(=O)Cc1cc(F)ccc1F (configuration not stated)	.	i	7%	7.1µM*	i	-1%
O=C(COc1ccc2ccccc2c1Br)N1CCCC1	?	i	5%	11µM*	i	16%
CCOC(=O)CSC1=NC(=O)/C(=C\c2ccc(OC(C)=O)cc2)S1	?	i	-9%	-22%	i	4%
COc1cccc(-c2cnc3c(NC=O)cc(-c4ccc(N(C)C)cc4)cn23)c1	.	?	-9%	20µM*	i	3%
COc1ccc(CNC(=O)C[C@H]2C[C@H](C(=O)N3CCOCC3)[C@@]3(C)c4[nH]c5ccc(Cl)cc5c4CCN3C2=O)cc1OC	.	i	6%	9%	i	-1%
COCC(=O)Nc1cc(C(=O)N2CCc3c(Cl)cccc3C2)c2c(c1)nc(-c1ccncc1)n2C	.	.	.	.	.	-5%
CC1(C)Oc2ccc(C(=O)NC3CCCC3)cc2NC1=O	.	i	.	.	.	.
CC12CCC(C(=O)Nc3ccc(Cl)cc3)([C@H](Br)C1=O)C2(C)C (some centres not stated)	-12%	i	21%	?	?	-3%
SMILES	MBNL1 CUG block	FUS yeast rescue	aSyn rescue	TDP43 rescue	Abeta yeast res	GRP78 ERSR act
CC(/C=N/n1c(COc2ccccc2)n[nH]c1=S)=C\c1ccccc1	9%	i	.	11µM*	i	0%
O=C(CSc1cccc(C(F)(F)F)c1)NCc1ccccc1	.	i	4%	11µM*	i	-3%
Cc1cc(Br)c(OCc2ccc(C(=O)N/N=C3\CC4CC=CC34)cc2)c(Br)c1 (configuration not stated)	-10%	i	10%	25µM*	i	-1%
COc1ccc(CCNC(=O)Nc2ccc3c(c2)[C@]2(CC(=O)N(CC(C)C)C2c2ccccc2)C(=O)N3C)cc1OC (some centres not stated)	.	i	.	.	.	.
COC(=O)c1ccc(CN2CCC3(CCC(CNC(=O)c4ccccc4)O3)CC2)cc1 (configuration not stated)	.	.	.	.	.	-5%
COc1ccc2ccccc2c1C=Nn1c(-c2n[nH]c3c2CCC3)n[nH]c1=S	.	i	.	.	.	.
